The values that follow come from PubChem BioAssay (EPA / NIEHS).

Structures are written as SMILES. Where “and” joins values, the source holds several entries; their conditions need not be identical. Identical values can stand only once. Some structures have more than one record in an assay (separate samples or runs), and their calls can disagree. Calls of active or inactive are those of the source. Rule for the calls: active = hit-call score of the fitted dose curve at least 0.9, where 1 is the maximum; inactive = score below 0.9.

Read-out in this test: Interleukin-8 (IL8), CXCL8 (gene 3576)
The test is described as follows: BSK_BE3C_IL8: BioMAP Diversity Plus: BE3C Assay for Interleukin-8 (IL8) Biomarker Activity (AID 2284280). To be noted: primary human bronchial epithelial cells. On the procedure:
BSK_BE3C is a cell-based, multiplexed-readout assay that uses bronchial epithelial cell, a human lung primary cell, with measurements taken at 24 hours after chemical dosing in a 96-well plate.BSK_BE3C_IL8 is an assay component measured in the BSK_BE3C assay. It measures IL-8 antibody related to regulation of gene expression using ELISA technology.Data from the assay component BSK_BE3C_IL8 was analyzed at the endpoint, BSK_BE3C_IL8, in the positive analysis fitting direction relative to DMSO as the negative control and baseline of activity. Using a type of binding reporter, gain or loss-of-signal activity can be used to understand protein changes. To generalize the intended target to other relatable targets, this assay endpoint is annotated to the 'cytokine' intended target family, where the subfamily is 'interleukins'.
The levels of cell surface (or secreted, indicated by the prefix "s") biomarker endpoints were measured by ELISA. Overt cytotoxicity to cells in confluent adherent cultures (all systems other than the BT system) was assessed by measuring total protein levels using sulforhodamine B (SRB) staining in parallel cultures at the time of biomarker measurements, indicated as SRB endpoints. For proliferation assays for adherent cell types, individual cell types are cultured at sub-confluence and relative cell numbers quantified by SRB staining at time points optimized for each system (48 h: 3C and CASM3C systems; 72 h: BT and HDF3CGF systems; 96 h: SAg system). SRB was performed by staining cells with 0.1% SRB after fixation with 10% TCA and reading wells at 560 nm.Viability and proliferation of PBMC (T cells) was quantified by Alamar Blue reduction for the SAg and BT systems. For PBMC viability (referred to as PBMC Cytotoxicity within the assay endpoint names), cells were plated (75,000/well in a 96-well plate) and then chemical samples added for 1 h before addition of activators, SEB and TSST-1 (20 ng/mL final concentration each). Cells were incubated for 90 h. Then, Alamar Blue (20 uL/well) (Invitrogen, Cat DAL1100) was added for 6 h, and the plates were read with a fluorescence microplate reader at 546/580 nm (excitation/emission). For PBMC proliferation, cells were plated and activated as above but incubated for only 16 h prior to addition of Alamar Blue. Plates were read after 6 h.
As for `O=C(O)C=C(C(F)(F)F)C(F)(F)F`, the outcome was inactive.

Consider `OCCCC(F)(F)C(F)(F)C(F)(F)F`, for which the outcome was inactive.

For `CCCCC(CC)COP(=O)(O)OCC(CC)CCCC` (stereo not given), the result was inactive.

For the compound `O=C(O)C(F)(F)C(F)(F)C(F)(F)C(F)(F)C(F)(F)C(F)(F)C(F)(F)C(F)(F)C(F)(F)C(F)(F)C(F)(F)C(F)(F)C(F)(F)F`, the outcome was inactive.

Regarding `COC(=O)CCC(F)(F)C(F)(F)C(F)(F)C(F)(F)F`, the outcome was inactive.

On to `N=C(N)C(F)(F)C(F)(F)C(F)(F)C(F)(F)C(F)(F)C(F)(F)C(F)(F)F`, for which the AC50 was 30 µM (active) and the result was inactive.

For the compound `O=C(O)C(F)(OC(F)(F)C(F)(OC(F)(F)C(F)(F)C(F)(F)F)C(F)(F)F)C(F)(F)F` (stereo not given), the AC50 was 0.025 µM (active) and the outcome was inactive.

As to `O=S(=O)(O)C(F)(F)C(F)(F)C(F)(F)C(F)(F)C(F)(F)C(F)(F)C(F)(F)F`, the result was inactive.

As for `O=C(O)C(F)(F)C(F)(F)C(F)(F)C(F)(F)F`, the outcome was inactive.

For `FC(F)(F)C(F)(F)C(F)(F)C(F)(F)C(F)(F)CCI`, the result was inactive.

As to `OCC(F)(F)C(F)(F)C(F)(F)C(F)F`, the half-maximal activity concentration (AC50) is 14.5 µM (active) and the result was inactive.

As to `O=C(O)C(F)(F)C(F)(F)C(F)(F)C(F)(F)C(F)(F)C(F)(F)C(F)(F)C(F)(F)Cl`, the concentration at half-maximal activity (AC50) was 38 µM (active) and 30 µM (active).

Regarding `FC(F)(I)C(F)(F)C(F)(F)C(F)(F)I`, the result was inactive; the half-maximal activity concentration (AC50) was 47.4 µM (active) and 46 µM (active).

Take `OCC(F)(F)C(F)(F)C(F)(F)C(F)(F)C(F)(F)C(F)(F)F`: the outcome was inactive.

As to `O=C(O)C(F)(F)C(F)(F)C(F)(F)F`, the result was inactive.

With `O=C(CC(=O)C(F)(F)C(F)(F)F)C(F)(F)F`, the result was inactive.

As for `FC(F)(F)C(F)(F)C(F)(F)C(F)(F)C(F)(F)C(F)(F)CCS`, the result was inactive.

Turning to `FC(F)(F)C(F)(F)C(F)(F)C(F)(F)C(F)(F)C(F)(F)C(F)(F)C(F)(F)CCS`, the result was inactive.

Consider `O=C(O)C(F)(F)C(F)(F)OC(F)(F)F`, for which the outcome was inactive.

As for `OCCCC(F)(F)C(F)(F)C(F)(F)C(F)(F)C(F)(F)C(F)(F)C(F)(F)F`, the AC50 was 37.1 µM (active) and 43 µM (active).

For the compound `OCC(F)(F)C(F)(F)C(F)(F)C(F)(F)C(F)(F)C(F)F`, the result was inactive.

For the compound `C=CC(=O)OCC(F)(F)C(F)(F)C(F)(F)C(F)(F)COC(=O)C=C`, the concentration at half-maximal activity (AC50) was 7.98 µM (active) and 7.77 µM (active).

Turning to `O=C(O)C(F)(F)C(F)(F)C(F)(F)C(F)(F)C(F)(F)C(F)(F)C(F)(F)C(F)(F)C(F)(F)C(F)(F)C(F)(F)C(F)(F)F`, the outcome was inactive.

Regarding `FC(F)(F)C(F)(F)C(F)(F)C(F)(F)C(F)(F)C(F)(F)C(F)(F)I`, the outcome was inactive.

With `O=C(O)C(F)(F)C(F)(F)F`, the concentration at half-maximal activity (AC50) is 26.1 µM (active) and the outcome was inactive.

On to `C=CC(=O)OCC(F)(F)C(F)(F)C(F)(F)C(F)(F)C(F)(F)C(F)(F)C(F)(F)F`, for which the outcome was inactive.

On to `FC(F)(F)C(F)(F)C(F)(F)C(F)(F)C(F)(F)C(F)(F)C(F)(F)Br`, for which the result was inactive.

As to `FC(F)(F)C(F)(F)CNCC(F)(F)C(F)(F)F`, the outcome was inactive.

For `FC1CC(F)(F)C(F)(F)C1(F)F` (stereo not given), the result was inactive.

Consider `FC(F)(F)C(F)(F)C(F)(F)N(C(F)(F)C(F)(F)C(F)(F)F)C(F)(F)C(F)(F)C(F)(F)F`, for which the result was inactive.

As for `C=CC(F)(F)C(F)(F)C(F)(F)C(F)(F)C(F)(F)C(F)(F)C(F)(F)C(F)(F)C=C`, the outcome was inactive.

Consider `C=C(C)C(=O)OCC(F)(F)C(F)(F)C(F)(F)F`, for which the result was inactive.

For `O=P(O)(O)OCCC(F)(F)C(F)(F)C(F)(F)C(F)(F)C(F)(F)C(F)(F)F`, the outcome was inactive.

As to `C=CC(F)(F)C(F)(F)C(F)(F)C(F)(F)C(F)(F)C(F)(F)C(F)(F)C(F)(F)F`, the result was inactive.

For `FC(F)(F)C(F)(F)C(F)(F)C(F)(F)C(F)(F)C(F)(F)C(F)(F)C(F)(F)F`, the result was inactive.

For orientation: AC50 means the concentration at which the activity in the assay is half-maximal.
